The text below walks through data of ChEMBL document CHEMBL1961873, “Compounds: GSK PKIS; Assays: Nanosyn kinase panel” (2012).

The inhibition is the drop in the measured response relative to a control, in per cent.

Test [1] deals with T1, 3-phosphoinositide-dependent protein kinase 1 (Homo sapiens) (UniProt O15530).
T1 sequence (whole entry): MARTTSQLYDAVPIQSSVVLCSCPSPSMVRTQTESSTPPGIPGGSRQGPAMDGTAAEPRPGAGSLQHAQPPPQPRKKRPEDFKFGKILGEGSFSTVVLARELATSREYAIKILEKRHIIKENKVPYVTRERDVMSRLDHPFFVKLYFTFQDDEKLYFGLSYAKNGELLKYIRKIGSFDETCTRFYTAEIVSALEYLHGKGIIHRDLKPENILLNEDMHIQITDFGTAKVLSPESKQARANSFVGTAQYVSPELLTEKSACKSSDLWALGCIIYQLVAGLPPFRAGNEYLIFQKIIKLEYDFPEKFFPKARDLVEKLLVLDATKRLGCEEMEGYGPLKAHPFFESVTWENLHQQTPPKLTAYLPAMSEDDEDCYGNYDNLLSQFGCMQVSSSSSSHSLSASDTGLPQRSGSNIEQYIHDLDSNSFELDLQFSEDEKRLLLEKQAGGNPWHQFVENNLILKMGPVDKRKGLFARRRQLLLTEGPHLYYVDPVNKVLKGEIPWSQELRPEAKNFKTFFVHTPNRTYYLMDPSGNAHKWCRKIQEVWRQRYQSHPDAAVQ
Particulars: at 0.1 µM.

Test [2] concerns the target cAMP-dependent protein kinase catalytic subunit alpha (Homo sapiens) (UniProt P17612). Particulars: at 0.1 µM.
The target is the same in test [3]. Particulars: at 1 µM.
Test [4] deals with Protein kinase C alpha type (Homo sapiens) (UniProt P17252). Particulars: at 0.1 µM.
Test [5] has the same target. Conditions: at 1 µM.
In test [6] the target is Protein kinase C beta type (Homo sapiens) (UniProt P05771). Conditions: at 0.1 µM.
Sequence of Protein kinase C beta type (Homo sapiens) (P05771 2-671 limits assumed): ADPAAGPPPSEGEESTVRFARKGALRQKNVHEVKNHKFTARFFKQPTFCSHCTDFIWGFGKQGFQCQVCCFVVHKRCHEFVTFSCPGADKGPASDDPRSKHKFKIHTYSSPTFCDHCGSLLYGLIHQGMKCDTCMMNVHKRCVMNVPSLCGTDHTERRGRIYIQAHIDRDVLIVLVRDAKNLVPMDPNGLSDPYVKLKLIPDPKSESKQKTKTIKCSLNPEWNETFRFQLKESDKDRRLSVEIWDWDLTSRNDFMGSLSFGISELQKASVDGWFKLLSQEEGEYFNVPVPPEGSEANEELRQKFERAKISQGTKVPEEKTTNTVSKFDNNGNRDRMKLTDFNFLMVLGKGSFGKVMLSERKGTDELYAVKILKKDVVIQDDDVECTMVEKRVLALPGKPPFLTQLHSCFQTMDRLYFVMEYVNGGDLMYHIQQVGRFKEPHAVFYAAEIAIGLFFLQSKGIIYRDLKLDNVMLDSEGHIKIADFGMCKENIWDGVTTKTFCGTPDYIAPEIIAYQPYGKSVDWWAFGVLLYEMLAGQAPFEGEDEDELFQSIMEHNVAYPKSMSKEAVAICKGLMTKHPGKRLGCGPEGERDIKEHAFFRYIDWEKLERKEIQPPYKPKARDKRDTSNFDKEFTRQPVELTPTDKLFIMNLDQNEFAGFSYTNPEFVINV
The target is the same in test [7]. Conditions: at 1 µM.
Test [8] concerns the target Protein kinase C eta type (Homo sapiens) (UniProt P24723). Particulars: at 0.1 µM.
The target is the same in test [9]. Particulars: at 1 µM.
In test [10] the target is Protein kinase C gamma type (Homo sapiens) (UniProt P05129). Particulars: at 0.1 µM.
For test [11] the target is unchanged. Conditions: at 1 µM.
Test [12] has as its target T2, Protein kinase C iota type (Homo sapiens) (UniProt P41743).
T2 sequence (whole entry): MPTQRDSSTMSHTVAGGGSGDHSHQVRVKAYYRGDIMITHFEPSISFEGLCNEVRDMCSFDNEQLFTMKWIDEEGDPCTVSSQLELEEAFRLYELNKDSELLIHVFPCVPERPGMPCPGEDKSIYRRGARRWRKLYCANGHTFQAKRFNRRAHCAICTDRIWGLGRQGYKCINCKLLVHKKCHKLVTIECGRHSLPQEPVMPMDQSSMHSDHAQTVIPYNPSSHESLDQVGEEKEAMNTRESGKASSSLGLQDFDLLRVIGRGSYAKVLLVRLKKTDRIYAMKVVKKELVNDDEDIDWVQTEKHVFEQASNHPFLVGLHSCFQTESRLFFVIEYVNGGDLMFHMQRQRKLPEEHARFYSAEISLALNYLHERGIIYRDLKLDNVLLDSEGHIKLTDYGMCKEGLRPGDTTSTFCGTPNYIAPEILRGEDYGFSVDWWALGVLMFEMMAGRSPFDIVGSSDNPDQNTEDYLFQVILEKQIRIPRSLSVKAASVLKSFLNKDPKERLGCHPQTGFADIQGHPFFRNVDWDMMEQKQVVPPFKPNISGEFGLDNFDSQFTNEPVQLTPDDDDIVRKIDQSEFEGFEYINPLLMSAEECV
Particulars: at 0.1 µM.

For test [13], the target named is T2, Protein kinase C iota type (Homo sapiens). Conditions: at 1 µM.
The target in test [14] is Protein kinase C theta type (Homo sapiens) (UniProt Q04759). Particulars: at 0.1 µM.
Sequence of Protein kinase C theta type (Homo sapiens) (Q04759 whole entry, looked up): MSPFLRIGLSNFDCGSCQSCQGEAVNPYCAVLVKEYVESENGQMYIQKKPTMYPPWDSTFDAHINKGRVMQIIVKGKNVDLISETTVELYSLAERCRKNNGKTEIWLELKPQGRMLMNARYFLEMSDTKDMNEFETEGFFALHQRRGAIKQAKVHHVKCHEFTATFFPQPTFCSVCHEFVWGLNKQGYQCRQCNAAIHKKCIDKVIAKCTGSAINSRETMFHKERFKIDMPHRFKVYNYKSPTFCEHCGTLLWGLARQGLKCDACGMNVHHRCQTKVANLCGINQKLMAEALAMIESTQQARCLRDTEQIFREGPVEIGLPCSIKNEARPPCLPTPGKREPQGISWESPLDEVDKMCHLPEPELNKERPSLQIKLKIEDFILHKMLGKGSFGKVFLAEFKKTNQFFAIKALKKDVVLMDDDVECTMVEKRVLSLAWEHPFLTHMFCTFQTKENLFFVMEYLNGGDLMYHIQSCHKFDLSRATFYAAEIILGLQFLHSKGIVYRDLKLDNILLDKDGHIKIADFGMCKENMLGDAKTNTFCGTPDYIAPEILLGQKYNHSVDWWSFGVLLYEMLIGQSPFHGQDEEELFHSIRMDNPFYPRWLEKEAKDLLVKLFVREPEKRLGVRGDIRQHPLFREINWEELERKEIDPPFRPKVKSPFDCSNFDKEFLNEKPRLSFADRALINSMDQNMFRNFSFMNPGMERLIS
For test [15] the target is unchanged. Conditions: at 1 µM.
In test [16] the target is Protein kinase C beta type (Homo sapiens) (UniProt P05771). Particulars: at 0.1 µM. The source holds these as a separate data set.
The target is the same in test [17]. Conditions: at 1 µM. The source holds these as a separate data set.
The target of test [18] is T3, Serine/threonine-protein kinase D1 (Homo sapiens) (UniProt Q15139).
T3 sequence (whole entry): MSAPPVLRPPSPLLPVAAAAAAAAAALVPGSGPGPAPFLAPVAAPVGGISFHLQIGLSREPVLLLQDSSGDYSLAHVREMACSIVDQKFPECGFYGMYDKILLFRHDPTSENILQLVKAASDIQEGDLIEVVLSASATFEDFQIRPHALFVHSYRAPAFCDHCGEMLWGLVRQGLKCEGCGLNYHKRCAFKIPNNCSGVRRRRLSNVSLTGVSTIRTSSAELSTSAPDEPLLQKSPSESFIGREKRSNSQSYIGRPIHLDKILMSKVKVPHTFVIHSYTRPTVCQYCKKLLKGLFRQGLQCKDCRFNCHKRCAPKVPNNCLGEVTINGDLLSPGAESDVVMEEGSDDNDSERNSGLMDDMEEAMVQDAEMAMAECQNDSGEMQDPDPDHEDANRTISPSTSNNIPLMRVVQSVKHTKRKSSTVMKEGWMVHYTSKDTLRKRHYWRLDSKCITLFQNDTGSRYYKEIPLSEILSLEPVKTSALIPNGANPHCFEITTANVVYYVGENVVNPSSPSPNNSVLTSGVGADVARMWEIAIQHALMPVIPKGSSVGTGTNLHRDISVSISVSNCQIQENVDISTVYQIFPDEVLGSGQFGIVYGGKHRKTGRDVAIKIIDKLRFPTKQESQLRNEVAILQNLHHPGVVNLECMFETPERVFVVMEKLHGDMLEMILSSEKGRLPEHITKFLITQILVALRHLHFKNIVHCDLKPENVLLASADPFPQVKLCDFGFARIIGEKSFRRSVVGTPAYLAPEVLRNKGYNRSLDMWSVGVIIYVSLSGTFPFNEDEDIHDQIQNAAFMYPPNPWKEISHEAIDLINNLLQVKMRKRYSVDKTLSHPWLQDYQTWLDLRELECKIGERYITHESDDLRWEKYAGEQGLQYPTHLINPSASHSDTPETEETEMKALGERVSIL
Conditions: at 0.1 µM.

The target in test [19] is T3, Serine/threonine-protein kinase D1 (Homo sapiens). Particulars: at 1 µM.
Test [20] concerns the target T4, Serine/threonine-protein kinase D2 (Homo sapiens) (UniProt Q9BZL6).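 Further: reported percent inhibition values are means, part of the GSK PKIS kinase panel screen.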
T4 sequence (whole entry): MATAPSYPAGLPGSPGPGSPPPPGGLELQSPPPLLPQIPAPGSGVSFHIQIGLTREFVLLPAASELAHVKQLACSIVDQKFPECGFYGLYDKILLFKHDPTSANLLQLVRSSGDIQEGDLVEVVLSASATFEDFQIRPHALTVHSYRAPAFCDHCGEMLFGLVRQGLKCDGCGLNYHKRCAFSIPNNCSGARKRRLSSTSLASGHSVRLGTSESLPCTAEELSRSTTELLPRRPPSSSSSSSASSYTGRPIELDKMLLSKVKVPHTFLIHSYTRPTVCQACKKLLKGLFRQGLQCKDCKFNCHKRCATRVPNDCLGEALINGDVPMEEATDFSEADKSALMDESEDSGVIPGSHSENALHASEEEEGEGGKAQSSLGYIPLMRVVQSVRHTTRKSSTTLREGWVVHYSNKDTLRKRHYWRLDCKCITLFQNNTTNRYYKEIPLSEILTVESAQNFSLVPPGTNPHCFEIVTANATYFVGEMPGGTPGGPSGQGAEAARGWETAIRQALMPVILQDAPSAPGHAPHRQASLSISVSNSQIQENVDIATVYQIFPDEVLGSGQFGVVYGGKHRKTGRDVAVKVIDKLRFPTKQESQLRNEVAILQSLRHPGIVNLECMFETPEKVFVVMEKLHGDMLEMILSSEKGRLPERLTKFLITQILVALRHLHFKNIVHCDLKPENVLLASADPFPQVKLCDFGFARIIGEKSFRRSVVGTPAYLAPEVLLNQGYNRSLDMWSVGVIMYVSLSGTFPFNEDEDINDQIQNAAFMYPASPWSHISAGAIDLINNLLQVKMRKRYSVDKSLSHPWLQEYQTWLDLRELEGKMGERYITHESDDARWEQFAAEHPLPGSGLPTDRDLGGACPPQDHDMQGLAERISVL
Conditions: at 0.1 µM.

Sequence of Protein kinase C eta type (Homo sapiens) (P24723 whole entry): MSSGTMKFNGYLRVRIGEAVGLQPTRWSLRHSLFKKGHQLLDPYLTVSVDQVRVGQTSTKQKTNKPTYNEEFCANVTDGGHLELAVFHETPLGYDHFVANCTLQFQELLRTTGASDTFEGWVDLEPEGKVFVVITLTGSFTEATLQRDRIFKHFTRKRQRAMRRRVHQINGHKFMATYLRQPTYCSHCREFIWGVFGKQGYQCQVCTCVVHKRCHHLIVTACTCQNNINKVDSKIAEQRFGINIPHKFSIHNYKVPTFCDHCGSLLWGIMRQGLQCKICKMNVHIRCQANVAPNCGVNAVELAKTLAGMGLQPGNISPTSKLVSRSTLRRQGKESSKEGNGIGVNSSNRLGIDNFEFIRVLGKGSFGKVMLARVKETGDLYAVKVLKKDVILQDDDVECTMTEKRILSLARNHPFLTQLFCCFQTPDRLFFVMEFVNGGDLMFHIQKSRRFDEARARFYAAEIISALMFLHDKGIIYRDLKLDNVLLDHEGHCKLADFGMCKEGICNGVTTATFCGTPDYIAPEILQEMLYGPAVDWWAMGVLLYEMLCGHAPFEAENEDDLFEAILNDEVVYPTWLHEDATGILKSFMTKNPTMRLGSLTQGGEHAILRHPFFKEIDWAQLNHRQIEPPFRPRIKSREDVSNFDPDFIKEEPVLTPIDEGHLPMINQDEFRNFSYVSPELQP

As for `COC(=O)Nc1nc2cc(Oc3cccc(NC(=O)Nc4cc(C(F)(F)F)ccc4F)c3)ccc2[nH]1`, the inhibition came out at 1.08% in test [1]; 2.29% in [2]; 4.75% in test [3]; 0.42% in test [4]; 0.96% in [5]; 0.04% in test [6]. Besides, the inhibition in test [7] was 2.71%; in [8] it was 0.61%; in test [9] it was -1.2%; in [10], 1.08%; in test [11], 2.09%; in test [12] it was -0.71%. In addition, the inhibition in test [13] was -0.55%; in test [14] it was -0.27%; in test [15], -0.91%; in test [16], 3.01%; in test [17], 1.79%; in test [18], 0.22%. The inhibition in test [19] is 1.03%; in test [20] it was 0.66%.
Turning to `O=C1NC(=O)C(N2CCc3ccccc32)=C1c1ccc(Cl)cc1`, the inhibition was 1.64% in test [1]; 1.84% in test [2]; 1.95% in test [3]; 0.86% in test [4]; 1.6% in test [5]; -0.46% in test [6]. In addition, the inhibition was found to be 0.52% in test [7]; 0.02% in [8]; 3.59% in test [9]; 5.52% in [10]; 2.33% in [11]; 1.4% in test [12]. Also, the inhibition in test [13] turned out to be 3.19%; in test [14], 2.06%; in test [15] it was 1.93%; in test [16] it was 1.71%; in [17], 1.65%; in test [18] it was 3.74%. Besides, the results for the inhibition in test [19] and in test [20] were 5.59% and 4.57%, respectively.
Take `CNC(=O)c1cncc(/C=C/c2c(Cl)cccc2Cl)c1`: the inhibition in [1] was 0.01%; in test [2], -1.08%; in test [3], -1.47%; in test [4] it was -3.64%; in [5], -2.28%; in [6], 0.07%. In addition, the inhibition is 0.23% in test [7]; 3.81% in test [8]; 5.49% in test [9]; 0.61% in test [10]; 1.44% in test [11]; 0.96% in test [12]. Also, the inhibition worked out at 0.96% in [13]; 1.94% in [14]; 1.94% in test [15]; 0.86% in test [16]; 1.27% in test [17]; 2.34% in [18]. For the same compound, the inhibition in test [19] amounted to 5%; in [20] it was 1.54%.
Regarding `Cn1cc(C=C2C(=O)Nc3cccnc32)c2ccccc21`, the inhibition is 0.63% in [1]; 0.99% in test [2]; 1.46% in test [3]; 1% in [4]; 1.29% in test [5]; -0.06% in [6]. Moreover, the inhibition was -1.44% in test [7]; 2.86% in [8]; -0.57% in test [9]; -1.77% in test [10]; -0.93% in [11]; 0.27% in [12]. Besides, the inhibition in test [13] is 1.58%; in [14], -0.39%; in [15], 0.22%; in test [16] it was 0.8%; in [17], 0.8%; in test [18], 2.63%. For the same compound, the values for the inhibition in test [19] and in test [20] were 10.6% and 3.33%, respectively.
On to `CCn1c(-c2nonc2N)nc2c(C#CC(C)(C)O)nc(OC[C@@H](N)c3ccccc3)cc21`, for which the inhibition in test [1] is 0.47%; in test [2], 77.5%; in test [3], 79.3%; in [4], -2.77%; in test [5], 8.94%; in [6] it was 6.21%. In addition, the inhibition came out at 36% in [7]; 81.4% in test [8]; 96.8% in [9]; 8.95% in [10]; 45.3% in test [11]; 1.26% in [12]. Moreover, the inhibition in test [13] was 0.8%; in test [14], 11.9%; in test [15], 52.5%; in test [16], 3.74%; in [17] it was 23.1%; in [18], -0.47%. The inhibition in test [19] is 9.57%; in test [20] it was -0.26%.
As to `COc1cc2c(cc1Nc1nc(N3CCc4ccccc43)c3cc[nH]c3n1)N(C(=O)CN(C)C)CC2`, the inhibition is 1.89% in test [1]; 1.41% in [2]; 0.85% in test [3]; 0.7% in [4]; 1.9% in [5]; 1.5% in test [6]. The inhibition in [7] was 0.59%; in test [8], 3.35%; in test [9], -0.3%; in test [10] it was 1.53%; in [11], 5.19%; in [12], 1.44%. For the same compound, the inhibition in test [13] is 3.35%; in test [14] it was 1.03%; in test [15], -0.74%; in test [16], 1.14%; in test [17] it was 1.29%; in test [18], 1.69%. The inhibition in test [19] is 3.76%; in test [20] it was 1.71%.
